From PubChem
D2 PAM-1 – human D2 receptor positive allosteric modulation. P14416. 360,000 tested, 0.23% active. DiscoveRx D2 beta-arrestin cells, luminescence, 90 min; 100% = 57 uM dopamine signal. potentiation, % (no concentration beside the values). AID 624464; in the data active = potentiation above about 50%
Target sequence (P14416 whole entry, looked up): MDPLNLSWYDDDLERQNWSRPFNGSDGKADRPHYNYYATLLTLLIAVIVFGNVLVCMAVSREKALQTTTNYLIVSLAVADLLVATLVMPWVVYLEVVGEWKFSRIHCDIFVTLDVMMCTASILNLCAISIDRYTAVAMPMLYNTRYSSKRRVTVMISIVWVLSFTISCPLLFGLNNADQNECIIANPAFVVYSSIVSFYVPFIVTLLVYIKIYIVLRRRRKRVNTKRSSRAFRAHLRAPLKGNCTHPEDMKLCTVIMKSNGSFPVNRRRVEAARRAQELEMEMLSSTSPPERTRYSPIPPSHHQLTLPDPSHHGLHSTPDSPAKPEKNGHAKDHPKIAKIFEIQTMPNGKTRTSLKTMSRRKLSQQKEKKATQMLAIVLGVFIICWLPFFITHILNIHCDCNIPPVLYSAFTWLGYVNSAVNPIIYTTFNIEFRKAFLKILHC
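PathHunter D2 cells, attached overnight at 37 deg C, received compound in DMSO plus dopamine at EC20 (50 nM final) for 90 min at 37 deg C. Beta-arrestin recruitment was read as luminescence after 1 h with detection reagent at ambient temperature.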
D2 ag-1 – agonists of human D2 dopamine receptor (beta-arrestin) | DiscoveRx PathHunter D2 beta-arrestin, luminescence, 90 min; 100% = 57 uM dopamine signal | 360,000 tested, 0.084% active | activation, % (no concentration beside the values) | AID 624465; in the data active = activation above about 40%
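DiscoveRx PathHunter D2 beta-arrestin cells (2,100/well) attached overnight, then compound-stimulated 90 min at 37 C in HBSS/10 mM HEPES/0.1% Tween-20 buffer; beta-galactosidase complementation read by luminescence after 1 h at ambient temperature. Dopamine 57 uM final (EC100) as control.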
D2 PAM-2 – D2 dopamine receptor (human) potentiation; P14416; HEK293 T-REx D2, calcium flux, EC20 dopamine potentiation; potentiation, % at 10 µM; 340,000 tested, 0.34% active; AID 485347;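 active = potentiation over 3 SD above the plate norm, cut at about 30% in these data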; also: 0% is about no effect
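Potentiation of an EC20 dopamine calcium response is measured in a force-coupled, tetracycline-inducible Hek293 Trex D2 line. Compound-only kinetic reads over 180 s flag agonists before dopamine addition.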
D2 ag-2 – D2 dopamine receptor (human) agonism | HEK293 T-REx D2 cells, calcium flux agonist mode | activation, % at 2 µM | 340,000 tested, 0.53% active | AID 485358;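 active = activation over 3 SD above normal in the single-dose calcium agonist read, cut at about 30% in these data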; also: 0% is about no effect
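Agonism scored from kinetic calcium signal (1 read/sec, 180 s) following compound pin transfer, after a 10 s baseline. Cells: HEK293 Trex line expressing inducible D2 receptor coupled to calcium, dye-loaded after overnight culture at 30 C.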
D2 antagonist – antagonists of human D2 dopamine receptor | inhibition, % at 10 µM | 340,000 tested, 2% active | HEK293 TREx D2 cells, calcium flux, dopamine EC80 | AID 485344 | P14416; in the data active = inhibition above about 30%; inactive = below that, where a call was filed; also: 0% is about no effect
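Measurement of antagonist activity uses fluorescent calcium dye in inducible HEK293 T-REx D2 cells: 10 s baseline, compound addition with 180 s read, EC80 dopamine addition with a further 180 s read.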
* = called active by the depositor; ? = inconclusive; · = no result shown; ! = repeats disagree. In the library only some 2.4% were active in any assay of this set; here they are far more common.

SMILES	D2 PAM-1	D2 ag-1	D2 PAM-2	D2 ag-2	D2 antagonist
CCOC(=O)CC1=C(C#N)C(c2cccnc2)C(C(=O)OCC)=C(N)O1 (stereo not given)	-9.0	-0.9	2.3	-0.3	37.7*
Cc1nc2n(c(=O)c1CCN1CCC(c3noc4cc(F)ccc34)CC1)CCCC2	·	·	·	·	86.3*
COc1ccc(OCCN2C(=O)NC(C)(c3ccc(C)cc3)C2=O)cc1 (stereo not given)	0.7	0.0	66.4*	0.5	17.4
COc1ccc(S(=O)(=O)N2CCC(c3nnnn3-c3ccccc3)CC2)cc1OC	·	·	1.3	0.9	·
OCCC1CN(Cc2cccc(-n3cccn3)c2)CCN1Cc1ccccc1 (stereo not given)	-25.5	-1.8	-21.9	0.2	57.8*
CCCC(C(=O)O)N1C(=O)/C(=C2\C(=O)N(C)c3ccccc32)SC1=S (stereo not given)	61.2*	12.7	-5.5	-1.3	0.8
COc1ccc(S(=O)(=O)N(C)CC(=O)NCc2ccco2)cc1OC	-3.6	-2.1	-20.2	0.3	33.7*
Cc1ccccc1C(=O)Nc1ccnn1C1CCN(CCCc2ccccc2)CC1	-7.4	?	16.6	1.6	-12.7
CCc1ccccc1-n1nnc(-c2nsc(NC(=O)c3ccc(C)c(C)c3)n2)c1C	·	·	-3.2	1.0	·
Cc1ccc(SCc2cc(-c3ccc(Cl)cc3)no2)cc1	-7.1	0.3	31.7*	·	·
COc1ccc(OCc2cc(C(=O)N3CCC(OC)CC3)no2)c2ccccc12	53.4*	6.5	4.0	-0.4	10.3
CCOc1ccc(NC(=O)C2CCN(S(=O)(=O)c3cccs3)CC2)cc1	10.9	4.7	32.0*	-2.0	-1.3
O=C(Nc1cc(Cl)cc(Cl)c1)N1CCCN(Cc2ccccc2)CC1	-32.4	2.4	-24.9	0.1	86.6*
CC(C)CCn1nnc2sc(-c3ccccc3)cc2c1=O	·	·	7.8	2.6	·
Cn1c(=O)c2cn3ncccc3c2n(C)c1=O	·	·	2.6	0.5	13.0
COc1ccccc1-n1nnnc1SCc1cc2c(cc1Br)OCO2	-13.6	-1.7	43.5*	0.2	-9.3
Cc1cccc(NC(=O)CN2C(=O)C(c3ccccc3)=NC23CCC(C)CC3)c1 (stereo not given)	·	·	-0.1	0.4	·
COc1ccc(-n2c(CCC(=O)O)ccc2-c2ccc(F)cc2)c(OC)c1	-9.8	1.4	32.2*	0.0	6.6
O=S(=O)(NCC1CCCO1)c1ccc(S(=O)(=O)N(Cc2ccccn2)C2CC2)cc1 (stereo not given)	-6.9	3.5	5.6	0.5	74.1*
Cc1cc(-n2c(C)cc(C(=O)COc3ccc(F)c(F)c3)c2C)no1	0.1	9.3	-15.3	0.1	30.0*
NC(N)=Nc1cc2ccccc2c2ccccc12	·	·	-19.7	67.8*	37.5*
CC(C)OC(=O)c1c2c(n3ccccc13)C(=O)c1ccccc1C2=O	27.9	?	7.2	68.8*	5.0
CC(C)(CNC(=O)c1ccc(Br)o1)N1CCOCC1	-16.9	-2.1	7.6	0.2	7.3
CN(C(=O)CSc1nc2ccccc2n1Cc1cccc(C(F)(F)F)c1)c1ccccc1	·	·	1.9	1.6	·
c1ccc(-c2nccc(-c3ccc(-n4cnc5ccccc54)cc3)n2)cc1	-10.1	-3.3	3.5	0.1	-5.4
SMILES	D2 PAM-1	D2 ag-1	D2 PAM-2	D2 ag-2	D2 antagonist
COc1cccc(N2CCN(Cc3cccnc3)CC2)c1	-11.5	2.9	-7.8	23.7	-9.8
C=CCNC(=S)NCc1ccccc1	-9.9	-4.0	2.4	-1.1	-2.7
COc1ccc(OCCN2CCN(S(=O)(=O)c3ccccc3C(F)(F)F)CC2)cc1	-1.2	-0.1	-2.9	0.5	12.2
Cc1ccc2oc(=O)cc(CN3CCN(Cc4ccccc4)CC3)c2c1	-13.0	-0.1	-20.9	-1.0	51.9*
O=c1cc(CSc2nnc(COc3ccccc3)n2-c2ccccc2)c2ccccc2[nH]1	-12.1	-0.5	-1.2	-0.7	3.5
Clc1ccc(SCCCN2CCCCC2)cc1	-20.8	-2.9	-25.7	-1.0	38.4*
